The source of these data is PubChem BioAssay AID1492 (National Center for Advancing Translational Sciences (NCATS), 2009).

SMILES strings stand for the structures. Inconclusive results are not listed. A call without a number means that no potency is given here. Activity calls are given as the source filed them. Calls come from the whole dose curve; as a rule, active = well fitted inhibition curve with a large enough effect; inconclusive = small, poorly fitted or top-dose-only effect; inactive = flat fitted curve, though single readings scatter.

In the experiment the target is Muscarinic acetylcholine receptor M1 (Rattus norvegicus) (UniProt P08482). Kind of experiment: Counterscreen Concentration-Response Assay for Antagonists of the Neuropeptide S Receptor: Muscarinic Receptor Calcium Signal Transduction. Particulars: CHO-M1 cells, carbachol-induced calcium fluorescence, FDSS; series mostly up to 20.2 µM. An excerpt: NIH Chemical Genomics Center [NCGC] NIH Molecular Libraries Probe Production centers Network [MLPCN] MLPCN Grant: X01-DA026210-01 Assay Submitter (PI): Heilig, Markus Alexander NCGC Assay Overview: Neuropeptide S receptor (NPSR), previously known as GPR154, is a recently de-orphanized G protein coupled receptor. Its endogenous ligand is the 20 amino acids peptide Neuropeptide S (NPS). […] NPS and its receptor are found in various tissues. Specifically they are highly expressed in brain areas that have been implicated in modulation of arousal, stress and anxiety. Central administration of NPS in mice produces an unusual profile of activity by inducing wakefulness and arousal, while at the same time suppressing anxiety. Therefore, NPSR may represent a novel drug target for the treatment of sleep and anxiety disorders. To identify NPSR antagonists, we developed a cell-based assay with transfected NPS receptor. NPS can stimulate the production of cAMP as well as release intracellular calcium in Chinese hamster ovary cells stably expressing NPS receptor. This change in intracellular calcium can be detected using a calcium indicator dye on a calcium imaging plate reader system (FDSS). To validate the specific action of compounds on the NPS receptor, a counterscreen was developed that tests compounds' antagonism of M1 muscarinic receptor stimulation by carbachol. The protein, gene and taxonomy linked to this assay refer to Rattus norvegicus, but Chinese Hamster ovary cells were actually used.
NCGC Assay Protocol Summary: A Chinese hamster ovary (CHO) cell line stably expressing muscarinic acetylcholine M1 receptor (CHO-M1) was obtained from ATCC and maintained in F-12 Kaighn's media (Invitrogen, Carlsbad, CA, 21127) supplemented with 10 % FBS, 100 units/ml penicillin, 100 ug/ml streptomycin and 250 ug/ml geneticin at 37C, 5% CO2 in a humidified atmosphere. Before the assay, aliquots of cells were frozen and stored at -135C. The assay was performed on a FDSS-7000 kinetic plate reader in 1536-well format. The maximums of kinetic fluorescence responses were converted into text files using the instrument's software data export utility. […] AC50 values were determined from concentration-response data modeled with the standard Hill equation. CHO-M1 1536-well FDSS assay protocol: (1) Frozen CHO-M1 cells were thaw, washed once with fresh media and resuspended in F-12 Kaighn's media supplemented with 10 % FBS, 100 units/ml penicillin and 100 ug/ml streptomycin. Cells were plated at 3 ul/well (1200 cells) to black, clear-bottom, tissue-culture treated 1536-well plates, and then cultured at 37C, 5 % CO2 for 16 to 30 hours. (2) Add 3 ul of calcium dye (from High Performance PBX Calcium Assay Kit, BD Biosciences). The calcium dye was prepared according to the manufactory's instruction. (3) Incubation at 37C, 5 % CO2 for 60 min. (4) Add 23 nl/well of compound in DMSO solution. The final titration for each compound was between 0.6 nM and 46 uM. (5) Load plates to FDSS-7000. The following steps were performed on FDSS-7000. (6) Record fluorescent background (Ex 480 nm, Em 520-560 nm) for 10 s. (7) Add 2 ul of stimulation reagent (1X HBSS buffer, 0.1% BSA, 60 nM carbachol). Record antagonist response (Ex 480 nm, Em 520-560 nm) for 180 s. Keywords: MLSMR, MLPCN, NIH Roadmap, qHTS, NCGC, NPS, Neuropeptide S Antagonists
(The purpose of a counterscreen is to sort out artefacts and off-target activity.)
On to `COc1ccc(N=C2S/C(=C\c3ccc(N4CCOCC4)o3)C(=O)N2CCc2c[nH]c3ccccc23)cc1`, for which the Potency was 5.01 µM (active).
The entry for `Cn1c(COc2ccccc2)nnc1SCc1cc(=O)[nH]c2ccccc12` is “inactive”; for `Nn1c(COc2ccccc2)nnc1SCc1cc(=O)[nH]c2ccccc12` it is “inactive”; for `Cc1ccc(Cn2cc(SCC(=O)Nc3nccs3)c3ccccc32)cc1` it is “inactive”.
`C#CC(=O)N(c1cccc(OC)c1)C(C(=O)NC1CCCC1)c1cccs1` (configuration not stated): the Potency result was “inactive”.
The entry for `CC1CCCCN1S(=O)(=O)c1ccc(C(=O)Nc2sccc2C(N)=O)cc1` (configuration not stated) is “inactive”.
The value for `Cc1cc(OCC(=O)c2ccc(Br)cc2)ccc1N1C(=O)CCC1=O` was “inactive”.
The value for `COCCCn1c(SCc2cc(=O)[nH]c3ccccc23)nnc1-c1ccco1` was “inactive”; that for `Cc1cccc(-c2nnc(SCc3cc(=O)[nH]c4ccccc34)n2C)c1` was “inactive”; that for `O=C(Nc1nccs1)C1CCCN1S(=O)(=O)c1ccc(Cl)cc1` (configuration not stated) was “inactive”.
Take `O=C(COC(=O)c1ccccc1C(=O)c1ccc(Cl)c([N+](=O)[O-])c1)NC1CCCCCC1`: the Potency is 4.47 µM (active).
`Cc1cccnc1NC(=O)c1c(O)c2cccc3c2n(c1=O)CCC3`: the Potency result is “inactive”.
The entry for `CCC(Sc1ccc2nnc(-c3cccnc3)n2n1)C(=O)O` (configuration not stated) is “inactive”; for `CC(=O)n1nc2nc(C)cc(C)c2c1N` it is “inactive”; for `C=CCNC(=O)/C(C#N)=C/c1cn(-c2ccccc2)nc1-c1ccc(OC)c([N+](=O)[O-])c1` it is “inactive”.
For the molecule `CN(C)c1ccc(N=Cc2ccco2)cc1`, the Potency result is “inactive”.
The entry for `c1cncc(-c2nc(-c3ccco3)cs2)c1` is “inactive”; for `Cc1ccc(-c2nnn(CC(=O)Nc3ccccc3-c3ccccc3)n2)c(-n2cnnn2)c1` it is “inactive”; for `CC(=O)c1cc(NC(=O)c2ccccc2)c(=O)oc1/C=C/N(C)C` it is “inactive”.
The entry for `O=c1cc(CNCCCO)c2ccccc2[nH]1` is “inactive”; for `COc1ccc(/C=C2\CCCC3C2=NN(C(=O)c2ccco2)C3c2ccc(OC)c(OC)c2)cc1OC` (configuration not stated) it is “inactive”; for `CN(C)c1ccc(N2CN=C3SCC(=O)N3C2)cc1` it is “inactive”.
Regarding `O=C(CSc1n[nH]c(-c2cccnc2)n1)Nc1ccnc2ccccc12`, the Potency result was “inactive”.
Take `CCC(C)(C)NC(=O)Cc1ccc(C)cc1`: the Potency entry is “inactive”.
Consider `CC1CCCc2sc3nc(N4CCN(CCO)CC4)n4ncnc4c3c21` (configuration not stated), for which the Potency result was “inactive”.
With `Cn1c(C(=O)NCCN2CCc3ccccc3C2)cc2c(=O)[nH]c3ccccc3c21`, the Potency entry was “inactive”.
`C=CCn1c(SCCN2C(=O)c3ccccc3C2=O)nc2scc(-c3ccccc3)c2c1=O`: the Potency result was “inactive”.
